Columns and labels:
Settings in all cases: treatment time: 24 h
HepG2-CANX-COX4 [1] = assay: lowest phenotypically active concentration; higher = less potent
Outline: (§1)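 After 24 h at 0.3, 1, 3 or 9 µM, with four wells per treatment, fifteen gene-edited A549, HepG2 and WPMY1 reporter lines carrying BFP, GFP and RFP/FusionRed were imaged live. Each well's live-cell features were expressed relative to solvent control wells. Deviation required ≥3 of 4 wells past the 95th percentile of control Euclidean distances, and reproducibility a median replicate Pearson correlation over the 95th percentile of non-replicates. Phenotypic activity rested on both.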

WPMY1-GM130-SQSTM1 [2] = assay: as above
Outline: as §1

A549-ACTB-RAB5A = assay: phenotypically active (imaging signature differs from DMSO and reproducible) at any of 0.3-9 uM (binary (1 = active, 0 = inactive)); higher = active
Outline: as §1

A549-CANX-COX4 = assay: as above
Outline: as §1

A549-GM130-SQSTM1 [3] = assay: as above
Outline: as §1

A549-TP53BP1-CLTA = assay: as above
Outline: as §1

A549-TUBA1B-RELA = assay: as above
Outline: as §1

HepG2-ACTB-RAB5A = assay: as above
Outline: as §1

HepG2-CANX-COX4 [4] = assay: as above
Outline: as §1

HepG2-GM130-SQSTM1 = assay: as above
Outline: as §1

HepG2-TP53BP1-CLTA = assay: as above
Outline: as §1

HepG2-TUBA1B-RELA = assay: as above
Outline: as §1

WPMY1-ACTB-RAB5A = assay: as above
Outline: as §1

WPMY1-CANX-COX4 [5] = assay: as above
Outline: as §1

WPMY1-GM130-SQSTM1 [6] = assay: as above
Outline: as §1

WPMY1-TP53BP1-CLTA = assay: as above
Outline: as §1

WPMY1-TUBA1B-RELA = assay: as above
Outline: as §1

A549-GM130-SQSTM1 [7] = assay: lowest phenotypically active concentration; higher = less potent
Outline: as §1

WPMY1-CANX-COX4 [8] = assay: as above
Outline: as §1

Row | SMILES | lowest phenotypically active concentration (HepG2-CANX-COX4 [1]) [µM] | lowest phenotypically active concentration (WPMY1-GM130-SQSTM1 [2]) [µM] | phenotypically active (A549-ACTB-RAB5A) | phenotypically active (A549-CANX-COX4) | phenotypically active (A549-GM130-SQSTM1 [3]) | phenotypically active (A549-TP53BP1-CLTA) | phenotypically active (A549-TUBA1B-RELA) | phenotypically active (HepG2-ACTB-RAB5A) | phenotypically active (HepG2-CANX-COX4 [4]) | phenotypically active (HepG2-GM130-SQSTM1) | phenotypically active (HepG2-TP53BP1-CLTA) | phenotypically active (HepG2-TUBA1B-RELA) | phenotypically active (WPMY1-ACTB-RAB5A) | phenotypically active (WPMY1-CANX-COX4 [5]) | phenotypically active (WPMY1-GM130-SQSTM1 [6]) | phenotypically active (WPMY1-TP53BP1-CLTA) | phenotypically active (WPMY1-TUBA1B-RELA) | lowest phenotypically active concentration (A549-GM130-SQSTM1 [7]) [µM] | lowest phenotypically active concentration (WPMY1-CANX-COX4 [8]) [µM]
1 | O=C(Nc1ccccc1)N1CCN(c2nc(-c3ccccc3)ns2)CC1 | 9 | 9 | 0 (inactive) | 0 (inactive) | 0 (inactive) | 0 (inactive) | 0 (inactive) | 0 (inactive) | 1 (active) | 0 (inactive) | 1 (active) | 1 (active) | 0 (inactive) | 0 (inactive) | 1 (active) | 0 (inactive) | 0 (inactive) |  | 
2 | CCOc1nc(NC(=O)Cc2cc(OC)ccc2OC)cc(N)c1C#N |  |  | 0 (inactive) | 0 (inactive) | 0 (inactive) | 0 (inactive) | 1 (active) | 0 (inactive) | 0 (inactive) | 0 (inactive) | 0 (inactive) | 0 (inactive) | 0 (inactive) | 0 (inactive) | 0 (inactive) | 0 (inactive) | 0 (inactive) |  | 
3 | COc1ccc(-n2c(SCCCN3C(=O)c4cccc5cccc(c45)C3=O)nnc2-c2ccncc2)cc1 |  |  | 0 (inactive) | 0 (inactive) | 1 (active) | 0 (inactive) | 1 (active) | 0 (inactive) | 0 (inactive) | 0 (inactive) | 0 (inactive) | 0 (inactive) | 0 (inactive) | 0 (inactive) | 0 (inactive) | 0 (inactive) | 0 (inactive) | 3 | 
4 | Cc1cc(C)c(C)c(S(=O)(=O)Nc2ccc(N3CC[C@H](C(=O)O)C3)c3ccccc23)c1C |  | 1 | 0 (inactive) | 0 (inactive) | 1 (active) | 0 (inactive) | 0 (inactive) | 0 (inactive) | 0 (inactive) | 1 (active) | 0 (inactive) | 0 (inactive) | 0 (inactive) | 0 (inactive) | 1 (active) | 0 (inactive) | 0 (inactive) | 9 | 
5 | C[C@H](NC(=O)[C@@H](O)c1cc(F)cc(F)c1)C(=O)N[C@@H]1C(=O)N(C)c2ccccc2-c2ccccc21 | 1 | 3 | 0 (inactive) | 0 (inactive) | 0 (inactive) | 0 (inactive) | 0 (inactive) | 0 (inactive) | 1 (active) | 0 (inactive) | 0 (inactive) | 0 (inactive) | 1 (active) | 1 (active) | 1 (active) | 0 (inactive) | 0 (inactive) |  | 1
6 | CC(C)(C)c1ccc(C(=O)Nc2cn3cc(-n4ccnc4)ccc3n2)cc1 |  |  | 0 (inactive) | 0 (inactive) | 0 (inactive) | 0 (inactive) | 0 (inactive) | 1 (active) | 0 (inactive) | 0 (inactive) | 0 (inactive) | 0 (inactive) | 0 (inactive) | 0 (inactive) | 0 (inactive) | 0 (inactive) | 0 (inactive) |  | 
7 | COc1ccc(CC2c3cc(OC)c(OC)cc3CC[N+]2(C)CCC(=O)OCCCCCOC(=O)CC[N+]2(C)CCc3cc(OC)c(OC)cc3C2Cc2ccc(OC)c(OC)c2)cc1OC (configuration not stated) [Atracurium besilate] | 9 | 9 | 0 (inactive) | 0 (inactive) | 0 (inactive) | 0 (inactive) | 0 (inactive) | 0 (inactive) | 1 (active) | 1 (active) | 0 (inactive) | 0 (inactive) | 1 (active) | 0 (inactive) | 1 (active) | 0 (inactive) | 0 (inactive) |  | 
8 | CCc1c(C(=O)Nc2cc(S(=O)(=O)N(CC)CC)ccc2O)[nH]c(C)c1C(C)=O | 9 | 9 | 0 (inactive) | 0 (inactive) | 0 (inactive) | 0 (inactive) | 0 (inactive) | 1 (active) | 1 (active) | 0 (inactive) | 0 (inactive) | 0 (inactive) | 0 (inactive) | 0 (inactive) | 1 (active) | 0 (inactive) | 0 (inactive) |  | 
9 | CC1=C(/C=C/C(C)=C/C=C/C(C)=C/C(=O)O)C(C)(C)CCC1 [isotretinoin] | ≤ 0.3 |  | 0 (inactive) | 0 (inactive) | 0 (inactive) | 0 (inactive) | 0 (inactive) | 0 (inactive) | 1 (active) | 0 (inactive) | 0 (inactive) | 0 (inactive) | 0 (inactive) | 0 (inactive) | 0 (inactive) | 1 (active) | 0 (inactive) |  | 
10 | O=C1NN(c2ccc(F)c(Cl)c2)C(=O)/C1=C\c1ccc([N+](=O)[O-])o1 |  | 9 | 0 (inactive) | 0 (inactive) | 1 (active) | 0 (inactive) | 0 (inactive) | 0 (inactive) | 0 (inactive) | 0 (inactive) | 0 (inactive) | 0 (inactive) | 0 (inactive) | 1 (active) | 1 (active) | 0 (inactive) | 0 (inactive) | 3 | 9
11 | O=C(/C=C/c1ccc(O)cc1)c1ccc(O)cc1O [Isoliquiritigenin] |  |  | 0 (inactive) | 0 (inactive) | 0 (inactive) | 0 (inactive) | 1 (active) | 0 (inactive) | 0 (inactive) | 1 (active) | 0 (inactive) | 0 (inactive) | 0 (inactive) | 1 (active) | 0 (inactive) | 1 (active) | 0 (inactive) |  | 9
